Reference: ChEMBL document CHEMBL3433997, “St. Jude Leishmania screening dataset” (2016)

Target: Solute carrier family 2, facilitated glucose transporter member 1 (Homo sapiens) (UniProt P11166)
Test: ST_JUDE_LEISH: Cytotoxicity at 2uM final concentration against transgenic Leishmania Mexicana promastigotes LmGLUT1 that are glucose transport deficient and complemented with the human glucose transporter GLUT1. Activity is measured by DNA content using SYBR green in vitro
Format: functional

Chain of Solute carrier family 2, facilitated glucose transporter member 1 (Homo sapiens) (P11166 whole entry): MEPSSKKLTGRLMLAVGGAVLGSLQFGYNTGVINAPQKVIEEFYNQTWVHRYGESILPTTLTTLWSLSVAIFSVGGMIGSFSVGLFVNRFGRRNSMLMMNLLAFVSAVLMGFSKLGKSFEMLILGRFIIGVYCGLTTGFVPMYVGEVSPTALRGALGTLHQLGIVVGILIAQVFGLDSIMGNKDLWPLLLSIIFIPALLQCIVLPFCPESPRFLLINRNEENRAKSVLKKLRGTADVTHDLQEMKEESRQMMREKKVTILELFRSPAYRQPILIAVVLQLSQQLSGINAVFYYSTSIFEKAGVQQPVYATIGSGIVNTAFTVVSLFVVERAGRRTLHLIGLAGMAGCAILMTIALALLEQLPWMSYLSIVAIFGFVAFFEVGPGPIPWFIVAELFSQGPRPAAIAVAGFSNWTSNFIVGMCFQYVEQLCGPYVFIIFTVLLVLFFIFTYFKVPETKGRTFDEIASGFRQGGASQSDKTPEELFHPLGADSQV

Compound	inhibition [%]
O=C(/C=C/c1ccc(F)cc1)NC1CCC(CCN2CCc3ccc(-n4cccn4)cc3CC2)CC1 (stereo not given)	11.7
CCCNC(=O)CN1CN(c2ccccc2)C2(CCN(C(=O)c3ccc(C(C)(C)C)cc3)CC2)C1=O	-0.42
Cc1nnsc1C(=O)Nc1cccc(-c2cccc(-c3nc4cc(F)ccc4[nH]3)c2)c1	0.66
c1cncc(CCNCc2cccc(-c3ccc(-c4nc5ccccc5[nH]4)s3)c2)c1	7.99
CC(C)(C)CCN1CCC(CNC(=O)c2cc(-c3cccc(C(F)(F)F)c3)cs2)C1 (stereo not given)	3.1
COc1ccc(-c2csc(C(=O)NC3CCC(N4CCC(c5ccccc5C)CC4)CC3)c2)cc1 (stereo not given)	3.25
COc1ccc2nccc(N3CCCN(CCNS(=O)(=O)c4ccc5c(c4)NC(=O)CS5)CC3)c2n1	0.19
O=C(NC1CCN(Cc2ccccc2)CC1)c1ccc(-c2nc3cc(Cl)c(F)cc3[nH]2)cc1	1.14
CCCCCCCNC(=O)NCC1CCCN(CCCCCNC(=O)/C=C/c2ccc(Cl)c(Cl)c2)C1 (stereo not given)	1.71
COc1cc2c(cc1NC(=O)CN1CCN(C(=O)c3ccco3)CC1)oc1ccccc12	4.29
CCCN(CCC)CCCOc1ccc(C(=O)c2c(-c3ccc(OCCCN(CCC)CCC)cc3)oc3ccc(Cl)cc23)cc1	70.8
CC(=O)Nc1ccc(Nc2cc(C)nc(Nc3ccc(NC(C)=O)cc3)n2)cc1	2.12
Cc1ccc(N2CCN(C(=O)c3cccc(-c4cncc5nc(-c6ccco6)n(C)c45)c3)CC2)nc1	6.13
O=S(=O)(NCCN1CCCC1)c1cccc(-c2ccc(CNCc3ccsc3)cc2)c1	2.71
CN(C)C(=S)N/N=C1/C(=O)Nc2ccccc21	3.54
O=C(Nc1ccccc1)N(Cc1ccc(-c2cccc(CNCc3ccc4c(c3)OCO4)c2)cc1)C1CCN(Cc2ccccc2)CC1	-0.01
COc1cccc(CC(=O)N2CCC(n3c(C)nc4ccc(F)cc43)CC2)c1	2.08
O=C(/C=C/c1ccc(Cl)c(Cl)c1)NCCCCCN1CCCN(C(=O)Nc2ccc(Cl)cc2)CC1	0.39
Brc1cc2c(cc1C=NNc1nc(=Nc3ccccc3)[nH]c(=Nc3ccccc3)[nH]1)OCO2	3.97
CCc1cc2c3c(N)nc(N)nc3ccc2n1C(CC)CC	71.2

Compound	inhibition [%]
Nc1nc(N)c2c(CCc3ccc(Cl)c(Cl)c3)cccc2n1	10.7
COc1cc(Br)c(S(=O)(=O)n2cc(CN3CCC(N)CC3)c3cc(Cl)ccc32)cc1OC	1.4
O=C(NCC1CCN(Cc2ccc(F)cc2)C1)c1cc(-c2cccc(C(F)(F)F)c2)cs1 (stereo not given)	-0.31
CC(Cc1ccc(CN2CCN(Cc3ccccc3)CC2)cc1)NCC(O)c1cccc(C(F)(F)F)c1 (stereo not given)	5.03
CCOc1ccc(C2CCN(CCCCNC(=O)c3ccc(NC(=O)c4ccc(Cl)cc4)cc3)CC2)c(Cl)c1	1.99
Cc1cccc2nc(-c3cccc(-c4cccc(CNCC5CCCO5)c4)c3)[nH]c12 (stereo not given)	1.16
COCC(=O)N(Cc1ccccc1-c1cccc(CNCc2ccc3c(c2)OCO3)c1)C1CCN(Cc2ccccc2)CC1	0.4
NC(=O)N1CCN(Cc2ccc(Br)cc2)CC1	0.39
COc1ccc(CNc2ccc3nc(N)nc(N)c3c2)cc1	-2.31
Cc1cccc(-n2c(Nc3ccc(C)c(Cl)c3)nc3ccc(S(=O)(=O)NC(C)C(C)C)cc32)c1 (stereo not given)	2.71
CN1CCCC1CNS(=O)(=O)c1ccc(C(=O)NCC2CC2)cc1 (stereo not given)	1.51
COc1cc2c(cc1OC)CN(CCc1ccc(NC(=O)c3cc4cc(OC(F)(F)F)ccc4[nH]3)cc1)CC2	3.34
O=C(/C=C/c1ccc(Cl)c(Cl)c1)NCCCCCCN1CCCN(C(=O)Nc2ccc(C(F)(F)F)cc2)CC1	2.54
COc1ccc(C(=O)CCC(=O)N(Cc2ccc(-c3ccc(CNCCc4ccc(S(C)(=O)=O)cc4)cn3)cc2)C2CCN(Cc3ccccc3)CC2)cc1F	4.03
CN(C)CCOc1cc(NC(=O)Nc2ccc(Cl)cc2C(F)(F)F)ccc1I	3.57
Cc1cccc(CNc2nc(C)cc(NCCC(=O)NCc3cccc(F)c3)n2)c1	7.68
Cc1cccc2nc(-c3ccc(-c4ccc(CN5CCN(c6ccc(C#N)cn6)CC5)cc4)s3)[nH]c12	5.16
CS(=O)(=O)c1ccc(-c2cc(C(F)(F)F)nc(N[C@@H]3CCCC[C@H]3OCc3ccccc3)n2)cc1	1.33
CCOc1cc(Br)c(C(C)NC(=O)c2ccccc2)cc1OCC (stereo not given)	1.08
CC(=O)c1ccc(NC(=O)Nc2ccc(N(C)c3ccnc(Nc4cccc(CS(C)(=O)=O)c4)n3)cc2)cc1	-0.18

Target: Hexose transporter 1 (Plasmodium falciparum) (UniProt O97467)
Test: ST_JUDE_LEISH: Cytotoxicity at 2uM final concentration against transgenic Leishmania Mexicana promastigotes LmPfHT that are glucose transport deficient and complemented with the Plasmodium falciparum hexose transporter. Activity is measured by DNA content using SYBR green in vitro
Format: functional

Compound	inhibition [%]
O=C(/C=C/c1ccc(F)cc1)NC1CCC(CCN2CCc3ccc(-n4cccn4)cc3CC2)CC1 (stereo not given)	12.9
CCCNC(=O)CN1CN(c2ccccc2)C2(CCN(C(=O)c3ccc(C(C)(C)C)cc3)CC2)C1=O	1.19
Cc1nnsc1C(=O)Nc1cccc(-c2cccc(-c3nc4cc(F)ccc4[nH]3)c2)c1	0.05
c1cncc(CCNCc2cccc(-c3ccc(-c4nc5ccccc5[nH]4)s3)c2)c1	7.19
CC(C)(C)CCN1CCC(CNC(=O)c2cc(-c3cccc(C(F)(F)F)c3)cs2)C1 (stereo not given)	2.95
COc1ccc(-c2csc(C(=O)NC3CCC(N4CCC(c5ccccc5C)CC4)CC3)c2)cc1 (stereo not given)	4.24
COc1ccc2nccc(N3CCCN(CCNS(=O)(=O)c4ccc5c(c4)NC(=O)CS5)CC3)c2n1	1
O=C(NC1CCN(Cc2ccccc2)CC1)c1ccc(-c2nc3cc(Cl)c(F)cc3[nH]2)cc1	0.15
CCCCCCCNC(=O)NCC1CCCN(CCCCCNC(=O)/C=C/c2ccc(Cl)c(Cl)c2)C1 (stereo not given)	4.27
COc1cc2c(cc1NC(=O)CN1CCN(C(=O)c3ccco3)CC1)oc1ccccc12	2.47
CCCN(CCC)CCCOc1ccc(C(=O)c2c(-c3ccc(OCCCN(CCC)CCC)cc3)oc3ccc(Cl)cc23)cc1	49.3
CC(=O)Nc1ccc(Nc2cc(C)nc(Nc3ccc(NC(C)=O)cc3)n2)cc1	5.08
Cc1ccc(N2CCN(C(=O)c3cccc(-c4cncc5nc(-c6ccco6)n(C)c45)c3)CC2)nc1	5.42
O=S(=O)(NCCN1CCCC1)c1cccc(-c2ccc(CNCc3ccsc3)cc2)c1	1.13
CN(C)C(=S)N/N=C1/C(=O)Nc2ccccc21	1.92
O=C(Nc1ccccc1)N(Cc1ccc(-c2cccc(CNCc3ccc4c(c3)OCO4)c2)cc1)C1CCN(Cc2ccccc2)CC1	0.92
COc1cccc(CC(=O)N2CCC(n3c(C)nc4ccc(F)cc43)CC2)c1	4.64
O=C(/C=C/c1ccc(Cl)c(Cl)c1)NCCCCCN1CCCN(C(=O)Nc2ccc(Cl)cc2)CC1	-0.48
Brc1cc2c(cc1C=NNc1nc(=Nc3ccccc3)[nH]c(=Nc3ccccc3)[nH]1)OCO2	3.42
CCc1cc2c3c(N)nc(N)nc3ccc2n1C(CC)CC	72.7

Compound	inhibition [%]
Nc1nc(N)c2c(CCc3ccc(Cl)c(Cl)c3)cccc2n1	11.2
COc1cc(Br)c(S(=O)(=O)n2cc(CN3CCC(N)CC3)c3cc(Cl)ccc32)cc1OC	2.11
O=C(NCC1CCN(Cc2ccc(F)cc2)C1)c1cc(-c2cccc(C(F)(F)F)c2)cs1 (stereo not given)	-1.16
CC(Cc1ccc(CN2CCN(Cc3ccccc3)CC2)cc1)NCC(O)c1cccc(C(F)(F)F)c1 (stereo not given)	4.18
CCOc1ccc(C2CCN(CCCCNC(=O)c3ccc(NC(=O)c4ccc(Cl)cc4)cc3)CC2)c(Cl)c1	4.55
Cc1cccc2nc(-c3cccc(-c4cccc(CNCC5CCCO5)c4)c3)[nH]c12 (stereo not given)	0.17
COCC(=O)N(Cc1ccccc1-c1cccc(CNCc2ccc3c(c2)OCO3)c1)C1CCN(Cc2ccccc2)CC1	1.22
NC(=O)N1CCN(Cc2ccc(Br)cc2)CC1	1.05
COc1ccc(CNc2ccc3nc(N)nc(N)c3c2)cc1	1.62
Cc1cccc(-n2c(Nc3ccc(C)c(Cl)c3)nc3ccc(S(=O)(=O)NC(C)C(C)C)cc32)c1 (stereo not given)	1.5
CN1CCCC1CNS(=O)(=O)c1ccc(C(=O)NCC2CC2)cc1 (stereo not given)	2.45
COc1cc2c(cc1OC)CN(CCc1ccc(NC(=O)c3cc4cc(OC(F)(F)F)ccc4[nH]3)cc1)CC2	3.67
O=C(/C=C/c1ccc(Cl)c(Cl)c1)NCCCCCCN1CCCN(C(=O)Nc2ccc(C(F)(F)F)cc2)CC1	2.95
COc1ccc(C(=O)CCC(=O)N(Cc2ccc(-c3ccc(CNCCc4ccc(S(C)(=O)=O)cc4)cn3)cc2)C2CCN(Cc3ccccc3)CC2)cc1F	5.85
CN(C)CCOc1cc(NC(=O)Nc2ccc(Cl)cc2C(F)(F)F)ccc1I	1.15
Cc1cccc(CNc2nc(C)cc(NCCC(=O)NCc3cccc(F)c3)n2)c1	7.53
Cc1cccc2nc(-c3ccc(-c4ccc(CN5CCN(c6ccc(C#N)cn6)CC5)cc4)s3)[nH]c12	6.3
CS(=O)(=O)c1ccc(-c2cc(C(F)(F)F)nc(N[C@@H]3CCCC[C@H]3OCc3ccccc3)n2)cc1	1.84
CCOc1cc(Br)c(C(C)NC(=O)c2ccccc2)cc1OCC (stereo not given)	0.92
CC(=O)c1ccc(NC(=O)Nc2ccc(N(C)c3ccnc(Nc4cccc(CS(C)(=O)=O)c4)n3)cc2)cc1	0.54
